Experimental data: PubChem BioAssay (Tox21)
“And” between values parts separate entries of the source, which are not always exact repeats. Equal entries are not always repeated. Some compounds were tested as several samples or in several runs, with calls that do not always agree. The source made the active and inactive calls. Unless noted, calls come from the whole dose curve; as a rule, active = well fitted curve in the direction sought with a large enough effect in the repeat runs; inconclusive = weak or mixed curves; inactive = no such curve, though single readings can be large; an effect the other way counts as inactive or inconclusive.

Columns and labels:
[1] = qHTS assay to identify small molecule antagonists of the thyroid receptor (TR) signaling pathway - cell viability counter screen (AID 743064); note: nearly all actives have a fitted effect of over 50% in size; note: potency is the fitted concentration of half-maximal effect
Procedure, shortened: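 Plate GH3.TRE-Luc cells; incubate 4 h at 37 °C; add compound, then T3 to 1 nM final; incubate 23.5 h; add CellTiter-Fluor; incubate 30 min at 37 °C, 5% CO2; read fluorescence.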

[2] = test system: thyroid hormone receptor (rat, GH3 cells); experiment: qHTS assay to identify small molecule agonists of the thyroid receptor (TR) signaling pathway (AID 743066; calls by dose curve)
[3] = molecular target: Estrogen receptor (Homo sapiens) (UniProt P03372); experiment: qHTS assay to identify small molecule antagonists of the estrogen receptor alpha (ER-alpha) signaling pathway (AID 743069; active = well fitted curve in the direction sought with a large enough effect in the signal ratio in the repeat runs, not every such curve was filed as active; inconclusive = weak or mixed curves, or effect the other way; inactive = no such curve, though single readings can be large or run the other way; the % refers to the signal ratio)
Procedure, shortened: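 ER-alpha-UAS-bla GripTite HEK293 line; 2% charcoal-stripped FBS overnight; plated, 4 hr 37C/5% CO2; cpd in DMSO + 17beta-estradiol, 18 hr 37C; LiveBLAzer B/G FRET substrate 2 hr RT; fluorescence intensity.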

[4] = qHTS assay to identify small molecule antagonists of the estrogen receptor alpha (ER-alpha) signaling pathway - cell viability counter screen (AID 743074; calls by dose curve;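 note: HEK293 cells carrying ER-alpha-UAS-bla reporter stimulated with 17beta-estradiol; nearly all actives have a fitted effect of over 45% in size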)
[5] = molecular target: Estrogen receptor (Homo sapiens) (UniProt P03372); experiment: qHTS assay to identify small molecule agonists of the estrogen receptor alpha (ER-alpha) signaling pathway (AID 743075; calls by dose curve;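 note: HEK293 GripTite cells with ER-alpha and UAS-driven beta-lactamase reporter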; note: potency is the fitted concentration of half-maximal effect)
[6] = qHTS assay to identify small molecule antagonists of the estrogen receptor alpha (ER-alpha) signaling pathway using the BG1 cell line - cell viability counter screen (AID 743081);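 note: compound given together with 17beta-estradiol as the ER stimulus; nearly all actives have a fitted effect of over 45% in size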; note: potency is the fitted concentration of half-maximal effect
[7] = qHTS assay to identify aromatase inhibitors - cell viability counter screen (AID 743084);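 note: cells stimulated with testosterone during compound exposure; nearly all actives have a fitted effect of over 55% in size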; note: potency is the fitted concentration of half-maximal effect
[8] = molecular target: Aryl hydrocarbon receptor (Homo sapiens) (UniProt P35869); experiment: qHTS assay to identify small molecule that activate the aryl hydrocarbon receptor (AhR) signaling pathway (AID 743085); note: nearly all actives have a fitted effect of over 15% in size; note: potency is the fitted concentration of half-maximal effect;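 for activation: HG2L7.5c1 human HepG2 liver cells with stably integrated DRE-driven firefly reporter; series mostly up to about 70 µM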
Procedure, shortened: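 Steps: seed HepG2-AhR-luc cells; allow 5 h at 37C; pin-transfer test compound or vehicle; incubate 24 h at 37C; add viability dye (30 min, 37C) and read fluorescence; add luciferase substrate (30 min, RT) and read luminescence.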

[9] = qHTS assay to identify small molecule that activate the aryl hydrocarbon receptor (AhR) signaling pathway - cell viability counter screen (AID 743086); note: nearly all actives have a fitted effect of over 45% in size; note: potency is the fitted concentration of half-maximal effect
Procedure, shortened: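 Cytotoxicity counter screen: CellTiter-Fluor signal (30 min, 37 C) in 4000 HepG2 cells/well carrying the DRE-luciferase reporter, following 24 h compound exposure at 37 C.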

[10] = molecular target: Peroxisome proliferator-activated receptor gamma (Homo sapiens) (UniProt P37231); experiment: qHTS assay to identify small molecule agonists of the peroxisome proliferator-activated receptor gamma (PPARg) signaling pathway (AID 743094; active = well fitted activation curve with a large enough effect in the signal ratio in the repeat runs, not every such curve was filed as active; inconclusive = weak or mixed curves, or effect the other way; inactive = no such curve, though single readings can be large or run the other way; the % refers to the signal ratio)
Procedure, shortened: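 Stably transfected HEK293H cells (GeneBLAzer PPARg UAS-bla) were incubated with test substances for 17 h at 37C after a 5 h pre-incubation; beta-lactamase activity was then detected by FRET substrate fluorescence.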

[11] = molecular target: Peroxisome proliferator-activated receptor gamma (Homo sapiens) (UniProt P37231); experiment: qHTS assay to identify small molecule antagonists of the peroxisome proliferator-activated receptor gamma (PPARg) signaling pathway (AID 743191; calls by dose curve; note: series mostly up to about 63 µM; nearly all actives have a fitted effect of over 30% in size)
Procedure, shortened: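 Beta-lactamase reporter under UAS control in HEK293H PPARg-bla cells; compound treatment 17 h at 37C. Read-out: fluorescence intensity after 1 h room-temperature incubation with LiveBLAzer B/G FRET substrate.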

[12] = qHTS assay to identify small molecule antagonists of the peroxisome proliferator-activated receptor gamma (PPARg) signaling pathway - cell viability counter screen (AID 743194); note: nearly all actives have a fitted effect of over 55% in size; note: potency is the fitted concentration of half-maximal effect
Procedure, shortened: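 Viability was measured as CellTiter-Glo luminescence in GeneBLAzer PPARg UAS-bla HEK293H cells. These cells had been exposed 17 h at 37 C to compounds together with rosiglitazone at 50 nM final, with the beta-lactamase readout taken in the same wells.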

[13] = qHTS assay for small molecule agonists of the antioxidant response element (ARE) signaling pathway (AID 743202; active = well fitted activation curve with a large enough effect in the signal ratio in the repeat runs, not every such curve was filed as active; inconclusive = weak or mixed curves, or effect the other way; inactive = no such curve, though single readings can be large or run the other way; the % refers to the signal ratio)
Procedure, shortened: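 Quantitative high-throughput format in HepG2 cells bearing an integrated ARE-beta-lactamase reporter. Compound exposure lasted 16 h at 37 C, and fluorescence was read 2 h after adding LiveBLAzer B/G substrate at room temperature.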

[14] = qHTS assay for small molecule agonists of the antioxidant response element (ARE) signaling pathway - cell viability counter screen (AID 743203; calls by dose curve; note: nearly all actives have a fitted effect of over 55% in size; note: potency is the fitted concentration of half-maximal effect)
Procedure, shortened: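 Cells (ARE-bla HepG2, 2,000/well) receive DMSO-dissolved compounds after a 5 hrs rest. Plates incubate 16 hrs at 37C/5% CO2. CellTiter-Glo luminescence is then recorded after 30 min at room temperature.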

[15] = qHTS assay for small molecule activators of the heat shock response signaling pathway - cell viability counter screen (AID 743209); note: nearly all actives have a fitted effect of over 50% in size; note: potency is the fitted concentration of half-maximal effect
Procedure, shortened: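 Quantitative HTS format, Tox21 10K library. HeLa cells carrying an HSE-driven beta-lactamase reporter were treated 5 h at 37 C, then assessed for viability by CellTiter-Glo luminescence.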

[16] = qHTS assay for small molecule activators of the heat shock response signaling pathway (AID 743210; active = well fitted activation curve with a large enough effect in the signal ratio in the repeat runs, with a control signal flat, not every such curve was filed as active; inconclusive = weak or mixed curves; the % refers to the signal ratio;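 note: HeLa cells with beta-lactamase reporter driven by heat shock elements; series mostly up to about 63 µM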)
Procedure, shortened: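 HeLa HSE-bla cells, overnight plating; cpd in DMSO 5 h, 37 C; LiveBLAzer B/G FRET substrate 2.5 h RT; fluorescence intensity read.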

[17] = molecular target: Estrogen receptor (Homo sapiens) (UniProt P03372); experiment: qHTS assay to identify small molecule agonists of the estrogen receptor alpha (ER-alpha) signaling pathway using the BG1 cell line (AID 743079); note: nearly all actives have a fitted effect of over 20% in size; note: potency is the fitted concentration of half-maximal effect
[18] = qHTS assay to identify small molecule antagonists of the estrogen receptor alpha (ER-alpha) signaling pathway using the BG1 cell line (AID 743080; calls by dose curve;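 note: BG1 cells stimulated with 17beta-estradiol alongside compound; series mostly up to about 70 µM; nearly all actives have a fitted effect of over 25% in size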)
Procedure, shortened: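 Endogenous full-length ER-alpha in BG1-Luc-4E2 cells drives a stably integrated 4×ERE luciferase gene; compounds were tested against 17beta-estradiol over 21.5 h, with luminescence and multiplexed viability fluorescence recorded.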

[19] = molecular target: Aromatase (Homo sapiens) (UniProt P11511); experiment: qHTS assay to identify aromatase inhibitors (AID 743083); note: nearly all actives have a fitted effect of over 55% in size; note: potency is the fitted concentration of half-maximal effect
[20] = qHTS assay to identify small molecule antagonists of the thyroid receptor (TR) signaling pathway (AID 743065); note: nearly all actives have a fitted effect of over 55% in size; note: potency is the fitted concentration of half-maximal effect
Procedure, shortened: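 Antagonism measured as loss of luciferase signal in GH3 cells stably carrying a TRE-luciferase reporter, co-treated with compound and T3 (1 nM final) for 23.5 h at 37 C. Viability was read in the same well by CellTiter-Fluor.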

Measured: Potency

Chain of Aryl hydrocarbon receptor (Homo sapiens) (P35869 whole entry, looked up): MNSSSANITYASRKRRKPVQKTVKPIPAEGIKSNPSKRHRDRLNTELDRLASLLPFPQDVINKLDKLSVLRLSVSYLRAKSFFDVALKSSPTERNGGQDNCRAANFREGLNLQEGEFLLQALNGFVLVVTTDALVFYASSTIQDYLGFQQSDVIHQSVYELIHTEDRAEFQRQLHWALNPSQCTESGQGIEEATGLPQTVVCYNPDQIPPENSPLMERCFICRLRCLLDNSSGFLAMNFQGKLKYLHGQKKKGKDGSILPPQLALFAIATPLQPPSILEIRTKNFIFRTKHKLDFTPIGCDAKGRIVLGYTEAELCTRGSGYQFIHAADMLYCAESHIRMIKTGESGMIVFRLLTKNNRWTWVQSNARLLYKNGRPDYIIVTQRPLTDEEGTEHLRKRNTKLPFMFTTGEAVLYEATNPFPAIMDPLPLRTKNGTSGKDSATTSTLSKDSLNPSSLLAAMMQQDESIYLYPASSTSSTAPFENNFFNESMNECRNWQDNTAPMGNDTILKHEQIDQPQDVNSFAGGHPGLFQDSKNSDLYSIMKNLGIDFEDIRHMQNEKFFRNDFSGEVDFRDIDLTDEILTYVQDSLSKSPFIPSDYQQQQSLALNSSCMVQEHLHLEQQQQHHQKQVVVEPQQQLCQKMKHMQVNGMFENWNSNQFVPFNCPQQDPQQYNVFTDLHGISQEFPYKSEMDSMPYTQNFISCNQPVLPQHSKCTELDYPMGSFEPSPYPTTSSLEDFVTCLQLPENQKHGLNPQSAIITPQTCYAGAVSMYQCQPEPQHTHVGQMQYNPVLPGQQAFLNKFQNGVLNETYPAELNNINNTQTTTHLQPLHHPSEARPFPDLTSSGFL
Chain of Estrogen receptor (Homo sapiens) (P03372 whole entry, looked up): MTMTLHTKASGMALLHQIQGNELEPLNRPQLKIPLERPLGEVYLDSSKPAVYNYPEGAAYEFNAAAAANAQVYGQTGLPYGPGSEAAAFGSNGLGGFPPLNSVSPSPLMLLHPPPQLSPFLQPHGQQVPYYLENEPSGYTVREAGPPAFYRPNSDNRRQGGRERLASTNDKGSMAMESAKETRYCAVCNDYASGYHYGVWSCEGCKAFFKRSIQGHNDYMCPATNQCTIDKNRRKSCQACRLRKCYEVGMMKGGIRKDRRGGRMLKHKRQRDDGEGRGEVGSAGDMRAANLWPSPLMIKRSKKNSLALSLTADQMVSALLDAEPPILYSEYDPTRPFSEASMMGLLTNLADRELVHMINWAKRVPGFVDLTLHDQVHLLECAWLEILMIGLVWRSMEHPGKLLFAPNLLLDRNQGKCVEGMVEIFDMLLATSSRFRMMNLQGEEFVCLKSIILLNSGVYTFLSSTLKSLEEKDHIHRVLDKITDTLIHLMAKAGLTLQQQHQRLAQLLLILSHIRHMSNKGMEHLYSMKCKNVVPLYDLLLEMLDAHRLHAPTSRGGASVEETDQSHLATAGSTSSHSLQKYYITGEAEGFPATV
Chain of Peroxisome proliferator-activated receptor gamma (Homo sapiens) (P37231 whole entry, looked up): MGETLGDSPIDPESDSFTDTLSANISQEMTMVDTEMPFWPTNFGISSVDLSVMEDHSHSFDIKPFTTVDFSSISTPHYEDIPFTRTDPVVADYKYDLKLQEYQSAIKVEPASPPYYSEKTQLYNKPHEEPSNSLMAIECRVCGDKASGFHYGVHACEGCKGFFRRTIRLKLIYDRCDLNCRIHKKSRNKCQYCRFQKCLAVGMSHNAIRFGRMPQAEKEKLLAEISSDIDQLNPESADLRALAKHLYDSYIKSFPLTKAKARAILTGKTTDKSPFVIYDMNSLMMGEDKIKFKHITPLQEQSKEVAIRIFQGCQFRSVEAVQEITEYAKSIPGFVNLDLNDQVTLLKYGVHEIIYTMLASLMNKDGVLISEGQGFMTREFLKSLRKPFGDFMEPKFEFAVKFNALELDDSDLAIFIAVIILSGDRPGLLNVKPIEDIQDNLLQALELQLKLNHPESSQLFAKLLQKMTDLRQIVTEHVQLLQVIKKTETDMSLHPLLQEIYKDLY
Chain of Aromatase (Homo sapiens) (P11511 whole entry, looked up): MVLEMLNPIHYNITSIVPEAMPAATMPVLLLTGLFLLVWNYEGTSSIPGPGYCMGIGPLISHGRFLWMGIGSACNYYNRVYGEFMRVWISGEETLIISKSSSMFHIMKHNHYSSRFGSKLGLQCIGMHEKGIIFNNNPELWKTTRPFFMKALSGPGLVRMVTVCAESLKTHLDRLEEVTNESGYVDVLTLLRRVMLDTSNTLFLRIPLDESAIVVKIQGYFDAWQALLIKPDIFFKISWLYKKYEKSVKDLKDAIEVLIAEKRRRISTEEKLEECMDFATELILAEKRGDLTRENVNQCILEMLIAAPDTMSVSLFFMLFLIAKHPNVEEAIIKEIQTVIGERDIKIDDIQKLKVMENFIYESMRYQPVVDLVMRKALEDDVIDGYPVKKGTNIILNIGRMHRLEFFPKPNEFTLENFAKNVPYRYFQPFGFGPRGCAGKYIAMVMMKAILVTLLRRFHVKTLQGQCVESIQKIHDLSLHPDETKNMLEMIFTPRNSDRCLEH

COc1cc(S(=O)(=O)O)c(C)cc1N=Nc1c(O)ccc2cc(S(=O)(=O)O)ccc12
active: [1] 30.6 µM | [6] 30.6 µM | [7] 8.63 µM | [9] 9.69 µM
not listed: [17] | [18] | [19] | [20]
inactive: all other assays above

CN1CCCCC1CCN1c2ccccc2Sc2ccc(S(C)=O)cc21 (stereo not given)
inactive and 13.3 µM (active): [1]
not listed: [9] | [10] | [11] | [12] | [14] | [20]
inactive: all other assays above

C#CC1(O)CC[C@H]2[C@@H]3CCC4=CCCC[C@@H]4[C@H]3CC[C@@]21C (stereo not given in full)
active: [1] 30.6 µM | [20] 30.6 µM | [5] 57.4 nM [inconclusive] and 77.6 nM [inconclusive] | [17] 40.3 nM and 21.7 nM | [12] 18.8 µM | [15] 11.9 µM
inactive: [3] | [4] | [18] | [6] | [8] | [9] | [10]
inactive and 54.5 µM (active): [7]
inactive and 61.1 µM (active): [19]

OCCN1CCN(CCCN2c3ccccc3Sc3ccc(C(F)(F)F)cc32)CC1
active: [1] 6.68 µM | [20] 6.68 µM | [14] 29.8 µM
inactive: [3] | [4] | [5] | [17] | [18] | [6] | [8] | [15] | [16]

CCCC(=O)OCCc1ccccc1
not listed: [2] | [3] | [5] | [11] | [13] | [17] | [18] | [20]
inactive: all other assays above

CCCCC(CC)CN1CN(CC(CC)CCCC)CC(C)(N)C1 (stereo not given)
active: [12] 29.8 µM | [14] 18.8 µM
not listed: [1] | [11] | [13] | [16]
inactive: all other assays above

CCO[C@@H]1O[C@H](C(COCc2ccccc2)OCc2ccccc2)[C@H](OCc2ccccc2)[C@H]1O (stereo not given in full)
inactive: [1] | [4] | [6] | [19] | [7] | [8] | [9] | [12] | [14] | [15] | [16]

CCC(C)[O-].CCC(C)[O-].CCOC(=O)/C=C(/C)[O-].[Al+3]
inactive: [1] | [4] | [6] | [9] | [15] | [16]

CC(C)(C)C1CCC(=O)CC1
not listed: [2] | [10] | [15] | [16] | [20]
inactive: all other assays above

Cc1c2ccccc2c(C)c2c1ccc1ccccc12
active: [1] 27 µM and 13.7 µM | [17] 30.3 µM | [8] 8.55 µM and 21.7 µM | [12] 49 µM | [14] 24.3 µM
inactive: [6] | [7]
inactive and 27.3 µM (active): [19]

CNC(=O)c1ccccc1Sc1ccc2c(/C=C/c3ccccn3)n[nH]c2c1
inactive: [1] | [2] | [19] | [9] | [14] | [15] | [16]
active: [8] 3.76 µM

Cc1cc(=O)oc2cc(O)cc(O)c12
active: [8] 15.4 µM
inactive: [20] | [2] | [3] | [4] | [5] | [18] | [19] | [12] | [15]

COc1cc(C)ccc1O
not listed: [1] | [3] | [5] | [6]
inactive: all other assays above

CCCCCCCCCCOC(=O)c1ccccc1C(=O)OCCCCCCCC
not listed: [1] | [9] | [10] | [11] | [13] | [15]
inactive: all other assays above

CCc1cccc(CC)c1NC(=O)CN(CC(=O)O)CC(=O)O
not listed: [1] | [4] | [9] | [11] | [12] | [16] | [18]
inactive: all other assays above

CC1(C)CC(O)CC(C)(C)N1
not listed: [1] | [8] | [10] | [11] | [12] | [16]
inactive: all other assays above
